# Sampled rows, rich in hits. Any-hit rate of the full collection: about 1.6%.
# Rce1 inh = yeast Ras-converting enzyme inhibition; Q03530; yeast membranes, quenched prenylated peptide cleavage fluorescence; calls only; 290,000 tested, 0.27% active;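 active means fall in fluorescence gain of 50% or more versus controls, with final raw signal at or below 3038400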
# Target sequence (Q03530 whole entry, looked up): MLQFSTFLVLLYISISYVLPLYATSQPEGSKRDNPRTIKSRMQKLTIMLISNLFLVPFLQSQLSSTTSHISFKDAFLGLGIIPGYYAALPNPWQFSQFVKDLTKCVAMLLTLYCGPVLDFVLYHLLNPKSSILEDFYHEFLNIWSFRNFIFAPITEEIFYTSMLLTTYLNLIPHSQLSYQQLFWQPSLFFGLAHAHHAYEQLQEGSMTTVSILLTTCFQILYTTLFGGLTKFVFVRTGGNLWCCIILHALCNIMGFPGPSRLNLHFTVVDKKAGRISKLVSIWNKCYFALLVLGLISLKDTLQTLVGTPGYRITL
# V-ATPase pHluor = yeast V-ATPase proton transport regulation by pHLuorin; 350,000 tested, 0.37% active; S. cerevisiae, pHLuorin cytosolic pH fluorescence; response, % at 10 µM; in the data active means response mostly above about 7.3%, no sharp cut-off; inactive means mostly below about 5.4%; further: actives read high
# NALP3 yeast inh = NALP3 inhibition in yeast; Yeast reconstituted NLRP3/ASC/caspase-1, beta-gal luminescence, 24 h; inhibition, % at 10 µM; 330,000 tested, 0.39% active;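 active means inhibition of 50% or more; inactive means inhibition below 50%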
# PERK inh = inhibitors of human PERK kinase. 220,000 tested, 0.17% active. CHO PERK-DD fusion, SEAP luminescence translation reporter. Q9NZJ5. inhibition, % at 5.6 µM;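 active means inhibition above the mean inhibition of all tested compounds plus 3 SD, set separately per screening campaign, cut at about 2.9% in these data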;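 further: PERK kinase domain activated by AP20187 dimerizer at 100 nM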
# Yeast superoxide = yeast age-related superoxide inhibition as caloric restriction mimetic | S. cerevisiae aged cells, superoxide DHE fluorescence; stronger effect = lower value | superoxide response (% of plate mean), % at 10 µM | 330,000 tested, 0.18% active;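 active means superoxide response under a set limit, about three screen SD below normal, cut at about 65% in these data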;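 further: yeast aged for seven days with compound at 30 °C before DHE staining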
# NALP1 yeast inh = blocks the NALP1 inflammasome reconstituted in yeast. AID 2071. 280,000 tested, 0.61% active. S. cerevisiae NALP1/ASC/caspase-1 growth, X-gal OD620, 72 h. inhibition, % at 10 µM; in the data active means inhibition mostly above about 24%, no sharp cut-off; inactive means mostly below about 32%
# Superoxide pick = confirmation of caloric restriction mimetics inhibiting yeast age-related superoxide | shares compounds with Yeast superoxide | S. cerevisiae aging, superoxide DHE fluorescence; stronger effect = lower value | superoxide response (% of plate), % at 10 µM | 850 tested, 1% active | AID 434994;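 active means superoxide signal below 65% of the plate average of sample wells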;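 further: cells aged with compound for 7 days at 30 degrees C before staining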
# DHE counter = compound alters DHE oxidation or fluorescence in yeast; shares compounds with Yeast superoxide; S. cerevisiae BY4741, flow cytometry; stronger effect = lower value; fluorescence response, % at 10 µM; 850 tested, under 10 active;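 active means fluorescence response below 15%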;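 further: lower means stronger quenching of DHE signal or ROS scavenging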
# A number is an active result; . = inactive; / = not tested or not shown.
SMILES,Rce1 inh,V-ATPase pHluor,NALP3 yeast inh,PERK inh,Yeast superoxide,NALP1 yeast inh,Superoxide pick,DHE counter
Cc1cc(N)n2nc(-c3ccccc3)c(-c3ccccc3)c2n1,.,.,.,/,.,.,.,.
COc1ccc(C(=O)c2cc(OC)c(OC)c(OC)c2)cc1OC,/,.,/,/,/,/,/,/
CCN(CC)CC(=O)c1c(N)n(Cc2ccccc2)c(=O)n(C)c1=O,.,.,.,.,.,.,/,/
CCOC(=O)NC(=O)/C(C#N)=N\Nc1ccc(Cl)cc1,.,.,.,.,.,.,.,.
COC(=O)CSc1nnc(-c2ccc(OC)c(OC)c2)o1,.,.,.,.,.,.,.,.
Cc1n[nH]c(=S)n(/N=C/c2cccc([N+](=O)[O-])c2)c1=O,.,.,.,.,61,.,.,.
CC(=O)c1cnc2c(-c3ccccc3)c(-c3ccccc3)nn2c1C,.,.,.,/,.,.,.,.
Cc1ccc(C)c(S(=O)(=O)Nc2ccc(O)cc2)c1,.,.,.,.,.,.,.,.
O=C1C=CC(=O)N1CCCCCCCCCCN1C(=O)C=CC1=O,/,.,/,/,/,/,/,/
Cc1nc(NC(=O)C(C)(C)C)sc1-c1csc(N)n1,/,.,/,/,/,/,/,/
O=C(NCCCN1CCCC1=O)c1cc(-c2ccc(F)cc2)nc2ccccc12,/,.,.,/,.,/,/,/
O=C(Nc1ccc2nc3ccccc3nc2c1)c1ccc(Br)cc1,.,.,.,.,.,.,.,.
O=[N+]([O-])c1cc(Br)c2nsnc2c1N1CCOCC1,.,.,.,/,.,.,/,/
O=C(NC(=S)N1CC=CCC1)c1ccccc1,/,.,/,/,/,/,/,/
CCC(C)(C)c1ccc(OCCCC[n+]2ccc(C)cc2)c(C(C)(C)CC)c1,.,/,.,.,61,.,.,.
O=C(CN1CCN(c2ccccn2)CC1)Nc1ccc(Cl)c(C(F)(F)F)c1,.,.,.,.,.,.,.,.
COc1ccc(N/N=C(\C#N)C(N)=O)cc1,.,.,.,.,48.3,.,.,.
CSCCC(NC(=O)C1CCC(C)CC1)C(=O)NCCN1CCOCC1 (stereo unspecified),.,.,.,.,58,.,.,.
COc1ccc(NC(=O)C[C@H]2C(=O)N(Cc3ccccc3)C[C@@H]2CSC)cc1,/,.,/,/,/,/,/,/
Cc1[nH][nH]c(=O)c1C(c1ccc(O)c(Br)c1)c1c(C)[nH][nH]c1=O,.,.,.,/,56,.,.,.
CCN(CC)c1ccc(/C=N/N2CCN(c3ccccn3)CC2)cc1,.,.,.,3.0,.,.,/,/
Cc1nc(-c2ccc(S(=O)(=O)Nc3cc(S(=O)(=O)N(C)C)ccc3C)s2)cs1,.,.,.,.,64,.,.,.
CCCCn1c(=N)n(CC(O)c2ccccc2)c2ccccc21 (stereo unspecified),.,.,.,.,.,/,/,/
Cc1ccc(-c2csc(C(C#N)=C3CCCC3)n2)cc1,.,.,.,.,.,.,/,/
C[C@@H]1CN([C@@H](C)CO)C(=O)CCCn2nncc2CO[C@@H]1CN(C)C(=O)Cc1ccccc1,/,.,/,/,/,/,/,/
SMILES,Rce1 inh,V-ATPase pHluor,NALP3 yeast inh,PERK inh,Yeast superoxide,NALP1 yeast inh,Superoxide pick,DHE counter
Cc1noc(C)c1S(=O)(=O)N(C)C[C@H]1OCCCC[C@H](C)Oc2ccc(NC(=O)CCCN(C)C)cc2C(=O)N([C@H](C)CO)C[C@@H]1C,/,.,/,/,/,/,/,/
COc1cc(NC(=O)c2cc(-c3cccnc3)nc3ccc(C)cc23)c(OC)cc1Cl,.,/,/,.,.,.,/,/
CCN(C(=O)CSc1ncccc1C(=O)OC(C)C)c1cccc(C)c1,.,.,.,.,62.9,.,.,.
CCCC#Cc1ccc2c(c1)O[C@H](CN(C)S(=O)(=O)c1cccc(OC)c1)[C@H](C)CN([C@H](C)CO)S2(=O)=O,/,.,/,/,/,/,/,/
COc1ccc([C@H]2CN(c3ccc(OC)cc3)C(=O)[C@@H]2CC(=O)Nc2ccccc2)cc1,/,.,/,/,/,/,/,/
C[C@H](CO)N1C[C@H](C)[C@@H](CN(C)S(=O)(=O)c2ccc3ccccc3c2)OCc2cnnn2CCCC1=O,/,.,/,/,/,/,/,/
COC(=O)C(=Cc1ccncc1)c1cccc2ccccc12,/,.,/,/,/,/,/,/
COCCn1c(SCC(=O)Nc2cccc(OC)c2)nnc1-c1ccccc1,.,.,.,.,.,.,/,/
C#CCSc1nnc(-c2ccc(C)cc2)o1,.,.,.,.,.,.,.,.

# Bioassay records as filed in PubChem BioAssay.
